Screening data as filed in PubChem BioAssay.
Most compounds without a hit are left out; they make up all but 2.5% or so of the library.
GRK2 aptamer HTS: human GRK2 inhibition via aptamer displacement. P25098. bead flow cytometry, FAM-aptamer displacement from GRK2. inhibition of aptamer binding, % at 10 µM. hit rate 0.59% among 330,000;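 active means inhibition of aptamer binding above 40%, roughly 3 SD of noise, on plates passing a quality check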;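 further: median bead fluorescence of bound FAM aptamer so fluorescent compounds give negative values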
MEKK3 PB1 HTS: modulators (inhibitors or enhancers) of MEK5 binding to human MEKK3 PB1 domain. Q99759. bead-based flow cytometry, Alexa488-MEK5 binding to MEKK3; actives lie on both sides; 0 = blocked by unlabeled MEK5, 100 = vehicle. binding response (% of control), % at 10 µM. hit rate 1.4% among 290,000;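 active means binding response more than 3 SD above or below the average of its plate-row segment, actives on both sides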;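 further: Alexa488 bead fluorescence after subtracting the streptavidin-only scavenger bead signal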
Target sequence (Q99759 whole entry, looked up, the tested form may be a part): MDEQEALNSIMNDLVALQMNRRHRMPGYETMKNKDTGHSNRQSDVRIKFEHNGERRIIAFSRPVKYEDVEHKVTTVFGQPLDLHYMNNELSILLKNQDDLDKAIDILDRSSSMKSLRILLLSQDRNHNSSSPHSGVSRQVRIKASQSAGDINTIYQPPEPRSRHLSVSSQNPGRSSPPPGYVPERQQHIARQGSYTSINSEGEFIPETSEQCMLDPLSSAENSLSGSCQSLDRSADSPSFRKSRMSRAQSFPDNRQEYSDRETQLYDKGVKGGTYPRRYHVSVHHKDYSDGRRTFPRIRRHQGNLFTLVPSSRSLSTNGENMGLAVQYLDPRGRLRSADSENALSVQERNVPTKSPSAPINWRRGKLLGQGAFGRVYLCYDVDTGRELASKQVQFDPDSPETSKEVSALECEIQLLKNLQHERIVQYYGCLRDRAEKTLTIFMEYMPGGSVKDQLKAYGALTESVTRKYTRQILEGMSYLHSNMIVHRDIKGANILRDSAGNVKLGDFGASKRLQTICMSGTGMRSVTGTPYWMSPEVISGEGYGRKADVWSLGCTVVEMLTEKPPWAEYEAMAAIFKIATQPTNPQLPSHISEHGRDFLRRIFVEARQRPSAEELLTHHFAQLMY
MEKK2 mut-MEK5: signal of MEK5 binding to mutant human MEKK2 PB1 domain. percent response, % at 10 µM. bead flow cytometry, Alexa488-MEK5 binding to MEKK2 mutant. hit rate 0.35% among 290,000; in the data active means percent response above about 24%, passing the limit was not always enough
MEKK2wt PB1 HTS: raises or lowers MEK5 binding to wildtype human MEKK2 PB1 domain; Q9Y2U5; bead flow cytometry, Alexa488-MEK5 binding to MEKK2 WT; actives lie on both sides; binding response (% of control), % at 10 µM; hit rate 1.1% among 290,000; AID 1531; in the data active means binding response below about 67% or above about 130%
MEKK2wt confirm: raises or lowers MEK5 binding to wildtype human MEKK2, retest; AID 1892; hit rate 2.4% among 5,900; bead flow cytometry, Alexa488-MEK5 binding to MEKK2 WT; actives lie on both sides; binding response (% of control), % at 10 µM; shares compounds with MEKK3 PB1 HTS; in the data active means binding response below about 16% or above about 210%; inactive means in between
MEKK2mut-MEK5: signal of MEK5 binding to mutant human MEKK2, retest; hit rate 2% among 5,900; percent response, % at 10 µM; bead flow cytometry, Alexa488-MEK5 binding to MEKK2 mutant; shares compounds with MEKK3 PB1 HTS; in the data active means percent response mostly above about 71%, no sharp cut-off; inactive means mostly below about 38%;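 further: higher means compound restores mutant binding toward wildtype level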
MEKK3-MEK5 inh: confirmation of inhibitors of MEK5 binding to human MEKK3; shares compounds with MEKK3 PB1 HTS; bead flow cytometry, Alexa488-MEK5 binding to MEKK3; hits give low values; binding response (% of control), % at 10 µM; hit rate 1.8% among 5,900;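 active means binding response below 72% of control, or above a set upper limit, though filed actives all read lower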;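 further: 100% = DMSO only wells and 0% = binding blocked by excess unlabeled MEK5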
* marks the source's active call; other numbers are inactive results; · = not tested or not shown; [ ] = another dose, or the depositor's remark.

SMILES	GRK2 aptamer HTS	MEKK3 PB1 HTS	MEKK2 mut-MEK5	MEKK2wt PB1 HTS	MEKK2wt confirm	MEKK2mut-MEK5	MEKK3-MEK5 inh
Cn1c(SCc2ccccc2)nc2c1c(=O)[nH]c(=O)n2C	4.0	103.0	1.0	102.0	·	·	·
Cc1cc(C)c(S(=O)(=O)NCc2csc(C)n2)c(C)c1	4.0	101.0	-2.0	101.0	·	·	·
CCCCn1c(=O)c(-c2ccccc2)c(O)c2ccccc21	5.0	131.0*	5.0	129.0	104.0	-4.0	100.0
O=C(/C=C/c1ccc(Cl)cc1)Nc1ccc(CN2CCOCC2)cc1	0.0	106.0	31.0	140.0*	111.0	3.0	102.0
COc1ccc(N2CCN(S(=O)(=O)CCNC(=O)c3ccc(Br)o3)CC2)cc1	0.0	102.0	4.0	103.0	·	·	·
CCOC(=O)c1c(C=O)c2sc(C)cc2n1C	4.0	100.0	-2.0	99.0	·	·	·
CCOc1ccc2nc3cc(NCc4ccc(OC)cc4)ccc3c(N)c2c1	0.0	82.0*[inhibitor]	139.0*	163.0*	220.0*	170.0*	98.0
Cc1nc2ccccc2c2nc3ccccc3n12	0.0	·	·	·	·	·	·
CCCCN(C)CC(O)Cn1cc(/C=C/C(=O)c2ccc(OCC)cc2)c2ccccc21 (stereo not drawn)	0.0	108.0	62.0*	200.0*	169.0	42.0	101.0
COC(=O)C(Cc1ccc(O)cc1)NC(=O)c1ccc2c(c1)OCCO2 (stereo not drawn)	0.0	97.0	-5.0	102.0	·	·	·
Cn1c(-c2c(N)n(-c3ccccc3)c3nc4ccccc4nc23)nc2ccccc21	0.0	68.0*[inhibitor]	1.0	93.0	106.0	-2.0	106.0
O=C(c1ccc(F)cc1)N1CCN2C(=O)c3ccccc3C12c1ccccc1 (stereo not drawn)	3.0	60.0*[inhibitor]	-38.0	66.0	103.0	-2.0	101.0
S=C(NCCCN1CCOCC1)Nc1ccc(Cl)c(Cl)c1	0.0	63.0*[inhibitor]	0.0	109.0	89.0	-9.0	79.0
C=CCN1C(=O)/C(=c2\sc3nc(=O)c(Cc4ccccc4)nn3c2=O)c2ccccc21	5.0	95.0	-2.0	-4.0*[inhibitor]	89.0	-2.0	91.0
Cc1ccc(-c2c[n+](CC(=O)Nc3nc(-c4ccccc4)cs3)c3n2CCC3)cc1	0.0	103.0	47.0	183.0*	174.0	68.0	108.0
CCCn1c(SCC(=O)N2CCN(CC)CC2)nc2c1c(=O)n(C)c(=O)n2C	0.0	103.0	3.0	102.0	·	·	·
O=C(Nc1ccnn1C1CCN(C(=O)c2cc(Cl)ccc2F)CC1)C1CCOC1 (stereo not drawn)	1.0	104.0	1.0	103.0	·	·	·
CC(=O)c1cccc(Nc2c3c(nc4ccccc24)CCC3)c1	0.0	102.0	0.0	105.0	·	·	·
CC(=O)Nc1sc(/C(C#N)=C\c2cccc(Cl)c2)nc1-c1ccc(C)cc1	2.0	107.0	26.0	13.0*[inhibitor]	99.0	-4.0	106.0
Cc1c(NC(=O)C2CC(c3ccc(F)cc3)=NO2)c(=O)n(-c2ccccc2)n1C (stereo not drawn)	3.0	9.0*[inhibitor]	-38.0	17.0*[inhibitor]	104.0	7.0	102.0
CCN(c1cccc(C)c1)S(=O)(=O)c1ccc2c(c1)CCN2C(C)=O	2.0	1.0*[inhibitor]	-10.0	-1.0*[inhibitor]	101.0	-4.0	103.0
CCCCNS(=O)(=O)c1ccc2nc(SCC(=O)c3ccccc3OC)[nH]c2c1	0.0	75.0*[inhibitor]	-39.0	66.0	105.0	4.0	109.0
Cc1cccc(C(=O)N2CCN(c3ncnc4c3cnn4-c3ccccc3)CC2)c1	1.0	106.0	24.0*	100.0	97.0	-2.0	100.0
CCc1ccc(CN(Cc2cccnc2)C(=O)/C=C/c2ccc(OC)cc2)cc1	0.0	108.0	32.0*	138.0*	·	·	·
CCCc1n[nH]c2c1/C(=N\O)CCC2	0.0	99.0	1.0	99.0	·	·	·
SMILES	GRK2 aptamer HTS	MEKK3 PB1 HTS	MEKK2 mut-MEK5	MEKK2wt PB1 HTS	MEKK2wt confirm	MEKK2mut-MEK5	MEKK3-MEK5 inh
CCCOc1ccc(C2C(C(=O)c3ccc(C)o3)=C(O)C(=O)N2CCN2CCOCC2)cc1OC (stereo not drawn)	0.0	0.0*[inhibitor]	-16.0	0.0*[inhibitor]	100.0	-3.0	103.0
COc1ccc(NC(=O)CN2C(=O)CSC(C)C2=O)c(OC)c1 (stereo not drawn)	3.0	137.0*	0.0	107.0	101.0	1.0	103.0
COC(=O)c1cc(C#N)c(Oc2ccccc2OC)nc1C	0.0	103.0	0.0	105.0	·	·	·
CCOC(=O)CC(=O)COc1nc2cc3c(nc2o1)CCCC3	2.0	105.0	5.0	103.0	·	·	·
CCc1ccccc1NS(=O)(=O)c1ccc2[nH]cc(C(=O)NCC3CCCO3)c(=O)c2c1 (stereo not drawn)	0.0	101.0	-2.0	99.0	·	·	·
Cc1ccc(Nc2cc(C)c(O)c(C)c2)cc1	0.0	108.0	9.0	107.0	·	·	·
COc1cc(/C=N/NC(=O)CCc2c(C)n[nH]c2C)ccc1O	0.0	123.0*	6.0	111.0	104.0	5.0	104.0
CCc1cc2c(=O)n(Cc3ccccc3)c(SC3CCOC3=O)nc2s1 (stereo not drawn)	2.0	100.0	-7.0	94.0	·	·	·
COc1ccccc1/C=C1\SC(=S)N(Nc2nc(C)cc(C)n2)C1=O	2.0	89.0	-7.0	88.0	·	·	·
Fc1ccc(NC(=S)NCc2cccnc2)cc1	1.0	47.0*[inhibitor]	-14.0	56.0	103.0	-3.0	102.0
COCCN(CC(=O)Nc1ccccc1C(F)(F)F)C(=O)/C=C/c1ccc2ccccc2n1	0.0	·	·	·	·	·	·
COC(=O)C1=C(C(=O)OC)[C@@H]2N(C)c3ccc(OC)cc3[C@@]23C[C@@H](C(=O)OC)N(C(=O)NC2CCCCC2)C3=N1	3.0	2.0*[inhibitor]	-24.0	3.0*[inhibitor]	100.0	-2.0	103.0
CC(C)c1ccc(NC(=O)C2C3C=CC4(O3)C2C(=O)N(CCCN2CCOCC2)C4C(=O)NC2CCCCC2)cc1 (stereo not drawn)	1.0	102.0	4.0	103.0	·	·	·
Oc1ccc(Br)cc1-c1ccnn1-c1ccccc1	7.0	106.0	0.0	109.0	·	·	·
CCS(=O)(=O)Nc1cc2c3c(c1)CCC(=O)N3CCC2	1.0	103.0	8.0	102.0	·	·	·
CC(C)c1ccc(N2C(=O)/C(=C/N(C)C)SC2=S)cc1	1.0	100.0	6.0	62.0*[inhibitor]	85.0	-10.0	88.0
N=c1n(CCN2CCCCC2)c2ccccc2n1CC(O)c1ccc(Cl)c(Cl)c1 (stereo not drawn)	0.0	110.0	14.0	142.0*	153.0	18.0	103.0
Oc1ccccc1Nc1nc(NCc2ccccc2)c2ccccc2n1	0.0	114.0	67.0*	216.0*	192.0	54.0	111.0
Nc1ccc(Oc2cccc(Oc3ccc(N)cc3)c2)cc1	0.0	96.0	-7.0	93.0	·	·	·
COc1ccc(/C=N/Nc2cc(N3CCCC3)nc(N3CCCC3)n2)cc1	0.0	130.0*	4.0	142.0*	160.0	33.0	108.0
